# DT40 TDP1 no CPT: qHTS for Inhibitors of human tyrosyl-DNA phosphodiesterase 1 (TDP1): qHTS in cells in absence of CPT; DT40 Tdp1-/- hTDP1 cells, no CPT, ATP luminescence, 48 h; Potency, µM (titrated, usually from 46.2 µM), hits mostly inhibitors; 420,000 compounds, 15% hits; AID 686978, 2013; note: nearly all actives have a fitted effect of over 55% in size
#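 Growth kinetics read by CellTiter-Glo luminescence after ≥48 hr at 37 °C. Cells: DT40 Tdp1-/- stably carrying human TDP1, 400 per well, compound exposure in the absence of CPT (DMSO vehicle).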
# DT40 TDP1 CPT: DT40-hTDP1 cell growth loss with CPT; AID 686979; Potency, µM (highest dose often 46.2 µM), most hits filed as inhibitors; chicken DT40 Tdp1-/-;hTDP1 cells + 20 nM CPT, ATP luminescence, 48 h; 420,000 compounds, 12% hits; note: nearly all actives have a fitted effect of over 55% in size
#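 Cell growth measured by CellTiter-Glo luminescence after a minimum 48 h, 37 C compound exposure with 20 nM CPT in Tdp1-knockout DT40 cells stably expressing hTDP1, seeded 400/well; qHTS titration format.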
# TDP1 inh: inhibitors of human tyrosyl-DNA phosphodiesterase TDP1 | Q9NUW8 | 350,000 compounds, 0.28% hits | recombinant TDP1, AlphaScreen DNA substrate cleavage | Potency, µM (highest dose often 130 µM), hits mostly inhibitors; note: nearly all actives have a fitted effect of over 40% in size
#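 Tdp1 1 nM final; 15 min RT w/ cpd; substrate 15 nM, 5 min; beads 10 ug/ml, 10 min; AlphaScreen read. Neg ctrl: no enzyme.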
# Six1-Eya2 blk: Six1/Eya2 interaction inhibition. 360,000 compounds, 0.56% hits. activity change, % (concentration not given with the values). AID 651725. Q15475+O00167. AlphaScreen GST-Six1/His-Eya2 binding, biochemical; hits give low values; in the data active = activity change below about -65%; inconclusive = mostly about -30% to -63%
# Target sequence (O00167 whole entry, looked up): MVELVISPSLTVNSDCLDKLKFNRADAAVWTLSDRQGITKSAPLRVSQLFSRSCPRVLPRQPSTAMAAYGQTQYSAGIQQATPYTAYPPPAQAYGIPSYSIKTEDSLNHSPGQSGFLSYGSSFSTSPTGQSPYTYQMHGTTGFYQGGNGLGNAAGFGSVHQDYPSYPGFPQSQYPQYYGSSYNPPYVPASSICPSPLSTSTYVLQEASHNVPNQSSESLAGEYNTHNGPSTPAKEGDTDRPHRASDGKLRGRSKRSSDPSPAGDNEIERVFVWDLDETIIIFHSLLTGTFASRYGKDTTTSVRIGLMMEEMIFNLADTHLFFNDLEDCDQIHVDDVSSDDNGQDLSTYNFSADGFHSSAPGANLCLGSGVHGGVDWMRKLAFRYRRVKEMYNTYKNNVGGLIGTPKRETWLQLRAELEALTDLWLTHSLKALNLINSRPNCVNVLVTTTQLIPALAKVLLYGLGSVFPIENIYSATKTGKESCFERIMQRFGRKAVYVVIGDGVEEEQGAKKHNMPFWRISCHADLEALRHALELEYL
# Target sequence (Q15475 whole entry, looked up): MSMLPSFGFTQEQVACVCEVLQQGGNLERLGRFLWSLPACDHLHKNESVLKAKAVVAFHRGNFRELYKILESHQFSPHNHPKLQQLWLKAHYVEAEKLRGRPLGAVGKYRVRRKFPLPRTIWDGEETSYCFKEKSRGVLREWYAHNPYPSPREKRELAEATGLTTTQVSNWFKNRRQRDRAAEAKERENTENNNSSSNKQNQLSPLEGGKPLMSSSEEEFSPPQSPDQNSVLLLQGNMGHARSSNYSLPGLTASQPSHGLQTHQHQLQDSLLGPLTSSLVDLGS
#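 GST-Six1 + His-Eya2 (5X stock: 250/500 nM); Tris pH 8.0, 300 mM NaCl, 0.05% BSA, 0.02% Tween 20; GSH donor/Ni acceptor beads; 1 h 37 °C dark; AlphaScreen readout.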
# IL1B secr inh: inhibitors of inflammasome signaling (IL-1 beta secretion); AID 743279; THP-1 LPS/ATP IL-1B secretion, AlphaLISA, 16 h; hits give low values; 360,000 compounds, 4.7% hits; activity change, % at 57.5 µM; in the data active = activity change below about -50%; inconclusive = mostly about -30% to -49%
#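 Secreted IL-1B measured by AlphaLISA bead assay after 16 h compound exposure of THP-1 cells; compounds (final up to 57.5 uM) added 1 h before LPS (250 ng/mL) and ATP (1.25 mM) stimulation; lower signal means less secretion.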
# CtBP-E1A blk: blocks the CtBP interaction with E1A. AlphaScreen GST-E1A/His-CtBP binding, 1536-well; hits give low values. activity change, % (test concentration not listed). 340,000 compounds, 0.49% hits; in the data active = activity change below about -65%; inconclusive = mostly about -30% to -63%
#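 GST-E1A and His-tagged CtBP (125 nM each as 5X stock) were preincubated with pin-transferred compound for 2 h at 37 °C in the dark, then glutathione donor and nickel acceptor beads were added for 1 h before AlphaScreen reading.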
# Numbers stand for hits; . = inactive; ? = inconclusive; / = not tested or not shown. Compounds with a hit are over-represented: about 18% of the library has one in this group of screens. Unless noted, calls come from the whole dose curve; as a rule, active = well fitted curve in the direction sought with a large enough effect; inconclusive = small, poorly fitted or top-dose-only effect, or another doubt; inactive = no such curve, though single readings can be large; an effect the other way counts as inactive or inconclusive.
SMILES,DT40 TDP1 no CPT,DT40 TDP1 CPT,TDP1 inh,Six1-Eya2 blk,IL1B secr inh,CtBP-E1A blk
CCCCNC(=O)C1(C)CCN1Cc1ccc(C(=O)OCC)cc1 (stereo not drawn),?,?,/,.,.,.
Cc1ccc(C(=O)O/N=C(\N)Cc2cccs2)c(Cl)c1,.,?,.,.,?,.
O=C1c2ccccc2C(=O)N1CCCCN(C(=O)c1ccc(Cl)s1)c1ccc(Cl)cc1,21µM,?,.,.,.,.
CCCCCC(=O)Nc1cc(S(=O)(=O)N2CCOCC2)ccc1N1CCCC1,?,.,.,.,.,.
CCC(=O)N1CCCc2cc(S(=O)(=O)Nc3ccc(C)c(C)c3)ccc21,18µM,23µM,.,/,/,/
CN(c1cccc(NC(=O)c2ccc(Cl)c(S(=O)(=O)Nc3ccccc3)c2)c1)S(C)(=O)=O,16.4µM,?,.,.,.,.
CCn1cc(Cl)c(C(=O)N2N=C3/C(=C/c4cccs4)CCCC3C2c2cccs2)n1 (stereo not drawn),?,18.4µM,.,.,?,.
Fc1cc(F)cc(-c2c(-c3ccccc3)ncc3ccc(F)cc23)c1,7.31µM,13µM,/,.,.,.
Cc1ccc(CNC(=O)C2CCC(=O)N(CCc3ccccn3)C2)s1 (stereo not drawn),.,.,.,.,.,.
O=[N+]([O-])c1ccc(N2CCOCC2)cc1NCc1ccccc1,?,?,.,.,.,.
Cc1ccc(N(Cc2ccccc2)C(=O)c2ccc(F)c(S(=O)(=O)N3CCOCC3)c2)cc1,23.1µM,?,.,.,.,.
Cc1ccccc1N1CC(C(=O)N2CC(C)OC(C)C2)CC1=O (stereo not drawn),.,.,/,.,.,.
C=C(C[C@]1(C(=O)OC)CC2(CC=C(C)C)C(=O)C(C(=O)CC(C)C)=C(O)C(CC=C(C)C)(C1)C2=O)C(=O)OC (stereo partly drawn),/,/,.,/,/,/
CCC1CN(C(=O)Nc2ccccc2F)c2cc(C)ccc2O1 (stereo not drawn),?,?,.,/,/,/
O=C(O)c1ccc(S(=O)(=O)c2ccc3c(c2)C(=O)N(CC2CCCO2)C3=O)cc1 (stereo not drawn),.,.,.,.,.,.
O=C(Cc1ccccc1F)OCN1C(=O)c2ccccc2C1=O,.,.,.,.,.,.
COC(=O)CSc1nnc(-c2ccco2)n1-c1ccc(C)cc1,.,.,.,.,.,.
Cc1ccc(NC(=O)c2cccc(NC(=O)/C=C/c3ccco3)c2)cc1C,?,?,.,.,.,.
O=C(CSC1CN(C(c2ccccc2)c2ccccc2)C1)N/N=C/c1ccccc1,?,16.4µM,.,.,.,.
Cc1ccc(NC(=O)Nc2ncccc2C)cc1,.,.,.,.,.,.
O=C(CCC1COc2ccccc2O1)NC1CCCCC1 (stereo not drawn),.,.,.,.,.,.
COc1ccccc1N1CCN(C(=O)c2cnn(-c3ccc(F)cc3F)c2C2CCNCC2)CC1,18µM,.,.,/,/,/
ClC(Cl)(c1nnnn1-c1ccccc1)c1nnnn1-c1ccccc1,2.59µM,1.3µM,.,.,-120.4,.
Cc1cc(C)nc(/N=C(\N)Nc2ccc(S(=O)(=O)Nc3nc(C)cc(C)n3)cc2)n1,/,/,.,/,/,/
CC1(C)CC(=O)c2cc(NC(=O)c3ccccc3)c(=O)oc2C1,?,?,.,.,.,.
SMILES,DT40 TDP1 no CPT,DT40 TDP1 CPT,TDP1 inh,Six1-Eya2 blk,IL1B secr inh,CtBP-E1A blk
CCN(CC)S(=O)(=O)c1ccc(NC(=O)c2nc3nc(C)cc(C)n3n2)cc1,/,/,.,/,/,/
CSc1ccccc1NC(=O)c1ccc(C)o1,.,.,.,.,.,.
O=C(O)[C@@H]1CCCN1C(=O)CCc1c[nH]c2ccccc12,.,.,/,.,.,.
CCC1CCCCN1C(=O)c1sc2nc(C)nc(N(CC)CC)c2c1C (stereo not drawn),16µM,?,.,.,.,/
Cc1ccc(Cl)cc1-n1ncc2c(NCCCc3ccccc3)ncnc21,?,7.3µM,.,/,/,/
Cc1ccc(-c2nc(Cn3c(SCc4ccc(F)cc4)nc4cccnc43)c(C)o2)cc1,0.82µM,0.731µM,.,/,/,/
CCC[C@@H](CN1CCC[C@H]1CN1C(N)=NC[C@H]1CC(C)C)N1C[C@@H](Cc2ccccc2)N(CCc2ccc(Cl)c(Cl)c2)C1=N,?,20.6µM,.,.,-68.5,.
COc1cc(S(=O)(=O)n2ccnc2C(C)C)ccc1Br,.,.,.,/,/,/
CCCCC[C@@H](C)N1C[C@@H](COCc2ccccc2)Oc2cc(N3CCC[C@@H]3COC)ccc2S1(=O)=O,16µM,?,/,.,.,.
COCCN(C(=O)CN1CCCc2ccccc21)c1c(N)n(Cc2ccccc2)c(=O)[nH]c1=O,.,.,.,.,.,.
C/C(=C\c1ccccc1)C(=O)N1CCN(c2cccc(C(F)(F)F)c2)CC1,.,.,.,.,-64.9,.
CCc1ccc(CCC(=O)Nc2ccc(OC)cc2)o1,.,.,.,.,.,.
Cc1c(C(=O)NCc2ccc(N(C)C)cc2)oc2c1-c1nn(Cc3cccc(Cl)c3)cc1CC2,?,?,.,/,/,/
O=C(NCCOc1nc(N2CCOCC2)nc(N2CCOCC2)n1)Nc1ccc(Cl)cc1,.,.,.,.,.,.
COc1ccc(-n2ncc(C(=O)N3CCN(c4ccc(F)cc4)CC3)c2C)cc1,?,.,/,.,/,.
Cc1cc(F)ccc1NC(=O)CCS(=O)(=O)c1ccc2c(c1)NC(=O)CO2,/,/,.,/,/,/
CCN1C(=O)/C(=C/c2cccs2)SC1=Nc1ccc(OC)cc1,4.11µM,7.31µM,.,.,.,.
O=C(NC1CCCC1)C1CCCN1C(=O)Nc1ccccc1Cl (stereo not drawn),.,.,.,.,.,.
COc1cc(C(=O)N2CC(=O)Nc3ccc(C)cc3C2c2ccc(F)cc2)cc(OC)c1OC (stereo not drawn),?,?,.,/,/,/
COc1ccccc1CNC(=O)c1cc(-c2ccccc2C)nn1CC1CC(c2cccnc2)=NO1 (stereo not drawn),?,?,.,.,.,.
CCS(=O)(=O)Nc1ccc(-c2nnc(SCC(=O)OC)o2)cc1,.,.,.,.,-85,.
O=C(c1cccc(S(=O)(=O)NCc2ccccc2)c1)N1CCN(c2ccccc2Cl)CC1,?,14.6µM,/,.,.,.
OCC1(Cc2cccc(Cl)c2)CCCN(Cc2cnn(-c3ccccc3)c2)C1 (stereo not drawn),13µM,?,.,.,.,/
COc1ccc(C2=NN(c3nc(-c4ccc(CNC(C)=O)cc4)cs3)C(c3ccco3)C2)cc1 (stereo not drawn),18.4µM,20.6µM,.,.,.,.
S=C(NCC1CCCO1)N1CCN(c2nc(-c3ccc(Cl)cc3)cs2)CC1 (stereo not drawn),15µM,16µM,.,.,-68,.
O=C(CN1C(=O)COc2ccc(S(=O)(=O)N3CCCC3)cc21)NC1CC1,.,.,.,.,.,.
COCc1c(C(=O)Nc2nnc(C3CC3)s2)oc2ccccc12,11.6µM,?,/,.,.,.
